Experimental findings from PubChem BioAssay (NCATS) are described below.

Records with an inconclusive call do not appear. Where a call stands in place of a potency, no number is given. Active and inactive are the calls of the source. The call rests on the fitted dose curve; in most records, active means well fitted inhibition curve with a large enough effect; inconclusive means small, poorly fitted or top-dose-only effect; inactive means flat fitted curve, though single readings scatter.
Potency means the concentration at half of the fitted maximal effect.

The first assay deals with MCC-26. The assay is described as follows: qHTS assay to identify novel small-molecules to repurpose for Merkel cell carcinoma treatment (AID 1296009). Further: nearly all actives have a fitted effect of over 60% in size. The note with it: MCC and control cell lines, CellTiter-Glo viability, 72 h; series mostly up to 46 µM. In a few lines:
(§1)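 Cell viability measured by CellTiter-Glo following 72 hr compound treatment at 37 degree celsius, with NPC and MIPE libraries tested in 8- and 11-point concentration series.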
Turning to `COc1nccc(-c2c(-c3ccc(F)cc3)ncn2C2CCC(O)CC2)n1` (stereo unspecified), the Potency entry was “inactive”.

Turning to `O=C1C(c2c(O)[nH]c3ccccc23)=Nc2ccccc21`, the Potency result was “inactive”.

On to `COc1ccc(-c2ccc3ncc4c(c3c2)n(-c2ccc(N3CCNCC3)c(C(F)(F)F)c2)c(=O)n4C)cn1`, for which the Potency is 372 nM (active).

Regarding `NS(=O)(=O)c1cc(Cl)c(Cl)c(S(N)(=O)=O)c1`, the Potency entry is “inactive”.

On to `CN1C(=O)C(Cc2c[nH]c3ccccc23)NC1=S` (stereo unspecified), for which the Potency result was “inactive”.

On to `CN1c2ccccc2C(=O)N2CCc3c([nH]c4ccccc34)C21` (stereo unspecified), for which the Potency entry was “inactive”.

For `COc1ccnc(CS(=O)c2nc3ccc(OC(F)F)cc3[nH]2)c1OC` (stereo unspecified), the Potency entry is “inactive”.

Consider `c1cc(OCCN2CCCCC2)cc(-c2n[nH]c3ccc(-c4ncn[nH]4)cc23)c1`, for which the Potency entry is “inactive”.

Consider `CCOC(=O)[C@H](CCc1ccccc1)N[C@@H](C)C(=O)N1CCCC1C(=O)O` (stereo partly specified), for which the Potency entry was “inactive”.

Consider `O=C(CO)N1CCC(c2[nH]nc(-c3ccc(Cl)cc3)c2-c2ccncn2)CC1`, for which the Potency result was “inactive”.

As to `CC(C)(OCc1nn(Cc2ccccc2)c2ccccc12)C(=O)O`, the Potency result was “inactive”.

Consider `Cc1ccccc1C(C(=O)NC1CCCCC1)N(C(=O)CNc1ccc(C#N)cc1)c1cccc(F)c1` (stereo unspecified), for which the Potency entry is “inactive”.

On to `O=c1cc(-c2ccc(O)c(O)c2)oc2cc(O)cc(O)c12`, for which the Potency entry is “inactive”.

On to `COc1nc(C)cnc1NS(=O)(=O)c1cccnc1-c1ccc(-c2nnco2)cc1`, for which the Potency entry was “inactive”.

As to `O=C(c1ccc(C(=O)N2CCC(N3CCCC3)CC2)c(Nc2ccccc2)c1)N1CCC(N2CCCC2)CC1`, the Potency result was “inactive”.

For `CC(C)CNc1ccnc(NCc2csc(-c3ccccc3)n2)n1`, the Potency entry was “inactive”.

With `Clc1ccc(C2(c3ccc(-c4cn[nH]c4)cc3)CCNCC2)cc1`, the Potency result is “inactive”.

Regarding `CC(=O)N1CCN(c2ccc(OCc3nn(C)c(C)c3-c3cccc4c(CCCOc5cc(C)c(Cl)c(C)c5)c(C(=O)O)n(Cc5cccnc5)c34)cc2)CC1`, the Potency result was “inactive”.

On to `c1ccc(CNc2nc(N3CCOc4ccccc43)nc3c2CCCC3)cc1`, for which the Potency result is “inactive”.

As for `Cn1c(=O)c(-c2c(Cl)cccc2Cl)cc2cnc(Nc3cccc(C(=O)O)c3)nc21`, the Potency result was “inactive”.

`CCN1C[C@H](C)n2c(c(O)c3c(=O)n(Cc4ccc(F)c(Cl)c4)nc(C(=O)NC)c32)C1=O`: the Potency entry was “inactive”.

In the case of `COc1ccc(CCC(=O)Nc2nc3ccc(Cl)cc3s2)cc1OC`, the Potency result is “inactive”.

For the compound `Cc1cc2c(cc1C1(c3ccc(C(=O)O)cn3)CC1)C(C)(C)CCC2(C)C`, the Potency result was “inactive”.

As to `COc1cc2ncnc(Nc3cc(Br)c(O)c(Br)c3)c2cc1OC`, the Potency entry was “inactive”.

As to `O=C(O)CCNc1cc(N2CCc3ccccc3CC2)nc(-c2ccccn2)n1`, the Potency result was “inactive”.

Take `C[C@@]1(c2cc(-c3cncnc3)c(F)cc2F)CCSC(N)=N1`: the Potency result is “inactive”.

On to `C[C@H](c1ccc(F)cc1CCCC(=O)O)N(c1cc(F)ccc1F)S(=O)(=O)c1ccc(Cl)cc1`, for which the Potency entry is “inactive”.

With `COc1ccc(-c2cc(=O)c3c(O)cc(O[C@@H]4O[C@H](CO[C@@H]5O[C@@H](C)[C@H](O)[C@@H](O)[C@@H]5O)[C@@H](O)[C@H](O)[C@@H]4O)cc3o2)cc1O`, the Potency entry was “inactive”.

As to `COC(=O)N1CCN(Cc2cccc(NC(=O)Nc3ccc(C)nc3)c2F)CC1`, the Potency entry is “inactive”.

On to `Cc1cnc(-c2cc(N3CCN(C(=O)CCS(C)(=O)=O)CC3)ncc2Cl)c(C)c1`, for which the Potency entry is “inactive”.

Consider `NC(=O)c1ccc(N(C(N)=O)c2c(F)cccc2F)nc1-c1ccc(F)cc1F`, for which the Potency result was “inactive”.

The next assay relates to MKL-1. The assay is described as above. The note with it: MCC and control cell lines, CellTiter-Glo viability, 72 h; series mostly up to 46 µM. The method in brief:
as §1
On the technique in general: In ATP-based viability assays light output follows the ATP content of the culture.
Turning to `COc1nccc(-c2c(-c3ccc(F)cc3)ncn2C2CCC(O)CC2)n1` (stereo unspecified), the Potency entry is “inactive”.

Turning to `CNc1nc(Nc2ccc(C(=O)N3CCOCC3)cc2OC)ncc1Cl`, the Potency result was “inactive”.

As for `O=C1C(c2c(O)[nH]c3ccccc23)=Nc2ccccc21`, the Potency entry was “inactive”.

With `COc1cc(Nc2nc3ccccc3nc2NS(=O)(=O)c2ccc(NC(=O)c3ccc(C)c(OC)c3)cc2)cc(OC)c1`, the Potency result was “inactive”.

On to `COc1ccc(-c2ccc3ncc4c(c3c2)n(-c2ccc(N3CCNCC3)c(C(F)(F)F)c2)c(=O)n4C)cn1`, for which the Potency was 29.6 nM (active).

With `NS(=O)(=O)c1cc(Cl)c(Cl)c(S(N)(=O)=O)c1`, the Potency result was “inactive”.

Take `CN1C(=O)C(Cc2c[nH]c3ccccc23)NC1=S` (stereo unspecified): the Potency entry was “inactive”.

Turning to `CN1c2ccccc2C(=O)N2CCc3c([nH]c4ccccc34)C21` (stereo unspecified), the Potency entry was “inactive”.

Take `CC1CCN(c2cc(N3CCN(C)CC3)ccc2NC(=O)c2cc(C#N)c[nH]2)CC1`: the Potency entry was “inactive”.

Take `COc1ccnc(CS(=O)c2nc3ccc(OC(F)F)cc3[nH]2)c1OC` (stereo unspecified): the Potency entry was “inactive”.

In the case of `c1cc(OCCN2CCCCC2)cc(-c2n[nH]c3ccc(-c4ncn[nH]4)cc23)c1`, the Potency entry was “inactive”.

As to `CCOC(=O)[C@H](CCc1ccccc1)N[C@@H](C)C(=O)N1CCCC1C(=O)O` (stereo partly specified), the Potency entry was “inactive”.

For the compound `O=C(CO)N1CCC(c2[nH]nc(-c3ccc(Cl)cc3)c2-c2ccncn2)CC1`, the Potency result is “inactive”.

With `Cc1ccccc1-n1c(Cn2nc(-c3cccc(O)c3)c3c(N)ncnc32)nc2cccc(C)c2c1=O`, the Potency was 1050 nM (active).

Take `CC(C)(OCc1nn(Cc2ccccc2)c2ccccc12)C(=O)O`: the Potency result was “inactive”.

With `Nc1ccc(-c2ccc3ncc4ccc(=O)n(-c5cccc(C(F)(F)F)c5)c4c3c2)cn1`, the Potency is 148 nM (active).

Turning to `Cc1ccccc1C(C(=O)NC1CCCCC1)N(C(=O)CNc1ccc(C#N)cc1)c1cccc(F)c1` (stereo unspecified), the Potency entry is “inactive”.

For the compound `O=c1cc(-c2ccc(O)c(O)c2)oc2cc(O)cc(O)c12`, the Potency result was “inactive”.

As for `COc1nc(C)cnc1NS(=O)(=O)c1cccnc1-c1ccc(-c2nnco2)cc1`, the Potency result was “inactive”.

As for `O=C(c1ccc(C(=O)N2CCC(N3CCCC3)CC2)c(Nc2ccccc2)c1)N1CCC(N2CCCC2)CC1`, the Potency result was “inactive”.

Turning to `CC1=C(C(=O)Nc2cc3cn[nH]c3cc2F)C(c2ccc(C(F)(F)F)cc2)CC(=O)N1` (stereo unspecified), the Potency result was “inactive”.

`CC(=O)N1CCN(c2ccc(OCc3nn(C)c(C)c3-c3cccc4c(CCCOc5cc(C)c(Cl)c(C)c5)c(C(=O)O)n(Cc5cccnc5)c34)cc2)CC1`: the Potency result was “inactive”.

As for `c1ccc(CNc2nc(N3CCOc4ccccc43)nc3c2CCCC3)cc1`, the Potency entry was “inactive”.

Consider `Cn1c(=O)c(-c2c(Cl)cccc2Cl)cc2cnc(Nc3cccc(C(=O)O)c3)nc21`, for which the Potency result is “inactive”.

In the case of `CCN1C[C@H](C)n2c(c(O)c3c(=O)n(Cc4ccc(F)c(Cl)c4)nc(C(=O)NC)c32)C1=O`, the Potency entry was “inactive”.

`COc1ccc(CCC(=O)Nc2nc3ccc(Cl)cc3s2)cc1OC`: the Potency entry is “inactive”.

As for `Cc1cc2c(cc1C1(c3ccc(C(=O)O)cn3)CC1)C(C)(C)CCC2(C)C`, the Potency entry is “inactive”.

Consider `COc1cc2ncnc(Nc3cc(Br)c(O)c(Br)c3)c2cc1OC`, for which the Potency result was “inactive”.

With `O=C(O)CCNc1cc(N2CCc3ccccc3CC2)nc(-c2ccccn2)n1`, the Potency result was “inactive”.

For `C[C@@]1(c2cc(-c3cncnc3)c(F)cc2F)CCSC(N)=N1`, the Potency result is “inactive”.

As to `C[C@H](c1ccc(F)cc1CCCC(=O)O)N(c1cc(F)ccc1F)S(=O)(=O)c1ccc(Cl)cc1`, the Potency result is “inactive”.

Regarding `COc1ccc(-c2cc(=O)c3c(O)cc(O[C@@H]4O[C@H](CO[C@@H]5O[C@@H](C)[C@H](O)[C@@H](O)[C@@H]5O)[C@@H](O)[C@H](O)[C@@H]4O)cc3o2)cc1O`, the Potency result was “inactive”.

In the case of `COC(=O)N1CCN(Cc2cccc(NC(=O)Nc3ccc(C)nc3)c2F)CC1`, the Potency result was “inactive”.

As for `Cc1cnc(-c2cc(N3CCN(C(=O)CCS(C)(=O)=O)CC3)ncc2Cl)c(C)c1`, the Potency result was “inactive”.

As to `NC(=O)c1ccc(N(C(N)=O)c2c(F)cccc2F)nc1-c1ccc(F)cc1F`, the Potency result was “inactive”.
